Laboratory results reported in PubChem BioAssay AID1159580 (chemical genetic matrix, 2015).
Values joined by “and” are separate entries in the source; they are usually repeats but may differ in a detail not shown here. Equal entries are not always repeated. The campaign covered roughly 5,500 compounds. About 2,000 (36%) were called active. Roughly 18% stayed inconclusive and do not appear here. Cut-off read from the data, not from the text of the source: active = normalized growth mostly below about 0.91 (no sharp cut-off); inconclusive = no clear call, values can overlap the other calls; inactive = mostly above about 0.92. The list shows a part of the results.

Assay: chemical genetic growth profiling, strain panel (AID 1159580);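 note: tested at 20 µM; growth read once vehicle control cultures reached saturation at 30 °C; 1 = growth at the plate median or of vehicle wells; lower values mean less growth of the strain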
Details: S. cerevisiae deletion strains, growth OD

Measured: normalized growth

O=C(O[C@@H]1Cc2c(O)cc(O)cc2O[C@@H]1c1cc(O)c(=O)c2c(O)c(O)cc([C@H]3Oc4cc(O)cc(O)c4C[C@H]3O)c2c1)c1cc(O)c(O)c(O)c1
active: locus YAL021C, strain ccr4, stronger effect = lower value 0.0928 | locus YAL026C, strain drs2, stronger effect = lower value 0.46 | locus YAL030W, strain snc1, stronger effect = lower value 0.715 | locus YBL061C, strain skt5, stronger effect = lower value 0.531 | locus YBR009C, strain hhf1, stronger effect = lower value 0.556 | locus YBR023C, strain chs3, stronger effect = lower value 0.457 | locus YBR229C, strain ROT2, stronger effect = lower value 0.67 | locus YBR231C, strain swc5, stronger effect = lower value 0.427 | locus YBR279W, strain paf1, stronger effect = lower value 0.549 | locus YCL011C, strain gbp2, stronger effect = lower value 0.62 | locus YCL016C, strain dcc1, stronger effect = lower value 0.765 | locus YCL029C, strain bik1, stronger effect = lower value 0.801 | locus YCL061C, strain MRC1, stronger effect = lower value 0.765 | locus YCL069W, strain vba3, stronger effect = lower value 0.797 | locus YCR088W, strain abp1, stronger effect = lower value 0.911 | locus YDL035C, strain GPR1, stronger effect = lower value 0.224 | locus YDL040C, strain nat1, stronger effect = lower value 0.767 | locus YDL074C, strain BRE1, stronger effect = lower value 0.42 | locus YDL101C, strain DUN1, stronger effect = lower value 0.233 | locus YDL134C, strain PPH21, stronger effect = lower value 0.184 | locus YDL192W, strain arf1, stronger effect = lower value 0.828 | locus YDR069C, strain doa4, stronger effect = lower value 0.116 | locus YDR101C, strain arx1, stronger effect = lower value 0.896 | locus YDR137W, strain rgp1, stronger effect = lower value 0.497 | locus YDR150W, strain NUM1, stronger effect = lower value 0.829 | locus YDR159W, strain sac3, stronger effect = lower value 0.838 | locus YDR162C, strain NBP2, stronger effect = lower value 0.144 | locus YDR195W, strain ref2 0.814 | locus YDR297W, strain sur2, stronger effect = lower value 0.599 | locus YDR318W, strain mcm21, stronger effect = lower value 0.877 | locus YDR334W, strain swr1, stronger effect = lower value 0.571 | locus YDR335W, strain msn5, stronger effect = lower value 0.638 | locus YDR502C, strain sam2, stronger effect = lower value 0.69 | locus YEL003W, strain gim4, stronger effect = lower value 0.659 | locus YEL037C, strain rad23, stronger effect = lower value 0.709 | locus YER015W, strain faa2, stronger effect = lower value 0.292 | locus YER016W, strain bim1, stronger effect = lower value 0.859 | locus YER111C, strain swi4, stronger effect = lower value 0.694 | locus YER155C, strain BEM2 (second series), stronger effect = lower value 0.849 | locus YER155C, strain BEM2, stronger effect = lower value 0.887 | locus YER167W, strain BCK2, stronger effect = lower value 0.78 | locus YFR010W, strain ubp6, stronger effect = lower value 0.63 | locus YGL086W, strain mad1, stronger effect = lower value 0.669 | locus YGL167C, strain pmr1, stronger effect = lower value 0.422 | locus YGL173C, strain kem1, stronger effect = lower value 0.277 | locus YGL240W, strain doc1, stronger effect = lower value 0.81 | locus YGL248W, strain PDE1, stronger effect = lower value 0.474 | locus YGL253W, strain hxk2, stronger effect = lower value 0.588 | locus YGR135W, strain pre9, stronger effect = lower value 0.789 | locus YGR252W, strain gcn5, stronger effect = lower value 0.75 | locus YHR013C, strain ard1, stronger effect = lower value 0.329 | locus YHR027C, strain rpn1, stronger effect = lower value 0.191 | locus YHR129C, strain ARP1, stronger effect = lower value 0.565 | locus YHR142W, strain chs7, stronger effect = lower value 0.532 | locus YHR200W, strain rpn10, stronger effect = lower value 0.845 | locus YIL066C, strain RNR3, stronger effect = lower value 0.153 | locus YIL073C, strain SPO22, stronger effect = lower value 0.198 | locus YJL092W, strain hpr5, stronger effect = lower value 0.882 | locus YJL095W, strain BCK1 (second series), stronger effect = lower value 0.489 | locus YJL129C, strain trk1, stronger effect = lower value 0.829 | locus YJL134W, strain LCB3, stronger effect = lower value 0.825 | locus YJL154C, strain vps35, stronger effect = lower value 0.886 | locus YJL164C, strain tpk1, stronger effect = lower value 0.489 | locus YJL166W, strain qcr8, stronger effect = lower value 0.485 | locus YJL187C, strain SWE1 (second series), stronger effect = lower value 0.13 | locus YJL187C, strain SWE1, stronger effect = lower value 0.604 | locus YJR043C, strain POL32, stronger effect = lower value 0.244
0.185 (active) and 0.996 (inactive): locus YJL095W, strain BCK1, stronger effect = lower value
inactive: locus YBR021W, strain FUR4, stronger effect = lower value 0.918 | locus YBR171W, strain sec66, stronger effect = lower value 0.938 | locus YDL005C, strain med2, stronger effect = lower value 0.949 | locus YDL185W, strain tfp1, stronger effect = lower value 0.992 | locus YDR001C, strain nth1, stronger effect = lower value 0.984 | locus YDR388W, stronger effect = lower value 0.93 | locus YDR392W, strain spt3, stronger effect = lower value 0.84 | locus YEL061C, strain CIN8 (second series), stronger effect = lower value 0.936 | locus YER110C, stronger effect = lower value 1.03 | locus YGL078C, strain dbp3, stronger effect = lower value 1.02 | locus YGL227W, strain vid30, stronger effect = lower value 0.991 | locus YHR030C, strain SLT2, stronger effect = lower value 1.01 | locus YHR079C, strain IRE1 (second series), stronger effect = lower value 0.946 | locus YHR079C, strain IRE1, stronger effect = lower value 1.03 | locus YHR094C, strain hxt1, stronger effect = lower value 1.02 | locus YIL125W, strain kgd1, stronger effect = lower value 1.04 | locus YIR030C, strain dcg1, stronger effect = lower value 0.973 | locus YJL115W, strain asf1, stronger effect = lower value 0.947 | locus YJL168C, strain set2, stronger effect = lower value 0.997
